Screens from PubChem.
Most compounds without a hit are left out; they make up all but 7.5% or so of the library.
ELG1 genotox = inducers of genotoxicity in HEK293T ELG1-luciferase cells; Potency, µM (doses to about 46 µM), inactives show top-dose activity change, positive = activation, most hits filed as activators; hit rate 1.3% among 330,000; HEK293T ELG1-luciferase reporter, luminescence, 16 h; AID 504466; further: % of control where 0% means no effect; nearly all actives have a fitted effect of over 60% in size
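Genotoxic stress is detected as increased luminescence from luciferase-tagged ELG1 in HEK293T cells, measured with ONE-Glo after a 16 hr treatment at 37 °C.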
SMN2 splice enh = increases expression of the SMN2 splice variant; HEK293 SMN2-luciferase splicing reporter, luminescence, 30-36 h; Potency, µM (titrated, usually from 46.1 µM), without a hit: at the highest dose activity change, positive = activation, actives largely listed as activators; hit rate 2.8% among 210,000; AID 1458; further: % of control where 0% means no effect; nearly all actives have a fitted effect of over 55% in size
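HEK293 cells carry an SMN2 […]–luciferase reporter in which exon 7 inclusion puts luciferase in frame. Cells were plated 10-12 h before compound addition, then incubated 30-36 h at 37C. ONE-Glo luminescence was read; sodium butyrate at 4.5 mM final served as control.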
FLuc counter = counter-screen for miR-21 project: firefly luciferase inhibitors or activators; Potency, µM (top dose mostly 57.5 µM), without a hit: top-dose activity change, negative = inhibition, usual class: inhibitors; AID 588342; purified FLuc, Km substrates, luminescence inhibition; hit rate 6.9% among 360,000; P08659;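 further: plate controls were vehicle for no effect and reference inhibitor for full effect; nearly all actives have a fitted effect of over 55% in size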
Target sequence (P08659 whole entry, looked up): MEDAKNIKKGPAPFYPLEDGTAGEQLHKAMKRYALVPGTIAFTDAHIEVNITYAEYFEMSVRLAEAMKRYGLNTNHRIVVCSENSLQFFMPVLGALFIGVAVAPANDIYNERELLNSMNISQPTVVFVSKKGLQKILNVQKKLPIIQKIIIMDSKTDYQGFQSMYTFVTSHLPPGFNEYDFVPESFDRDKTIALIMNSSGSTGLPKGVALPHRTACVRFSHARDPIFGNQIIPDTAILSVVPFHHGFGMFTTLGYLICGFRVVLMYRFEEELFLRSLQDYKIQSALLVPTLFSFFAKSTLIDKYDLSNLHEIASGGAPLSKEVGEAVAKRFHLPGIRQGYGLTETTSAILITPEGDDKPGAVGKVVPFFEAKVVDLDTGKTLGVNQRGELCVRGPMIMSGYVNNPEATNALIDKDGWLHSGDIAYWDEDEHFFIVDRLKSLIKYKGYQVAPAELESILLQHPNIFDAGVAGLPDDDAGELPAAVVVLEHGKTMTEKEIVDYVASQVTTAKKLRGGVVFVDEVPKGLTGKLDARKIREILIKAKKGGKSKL
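Purified P. pyralis luciferase, 10 nM final, with Km-level 10 uM D-luciferin and 10 uM ATP in 50 mM Tris acetate pH 7.5, 10 mM Mg acetate, 0.01% Tween-20, 0.05% BSA; 6-point qHTS titration about 60 µM downward; luminescence read.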
Rab9 prom act = activators of Rab9 promoter; Huh7 Rab9 promoter-luciferase reporter, luminescence, 24 h; Potency, µM (titrated, usually from 9.22 µM), for inactives: at the highest dose activation, negative = inhibition, actives largely listed as activators; hit rate 2.8% among 320,000; AID 485297; further: % of control where 0% means no effect; nearly all actives have a fitted effect of over 60% in size
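Rab9 promoter-driven luciferase in stably transfected Huh7 cells; 1500 cells/well rested 2 h, exposed to compound in DMSO for 24 h at 37 °C, 5% CO2. Luminescence read 10 min after adding luciferase reagent at ambient temperature.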
NPC1 promoter act = NPC1 promoter activation | Huh7 NPC1 promoter luciferase reporter, 24 h | Potency, µM (titrated, usually from 9.22 µM), for the others: at the highest dose activation, hits mostly activators | hit rate 2.4% among 320,000; further: % of control where 0% means no effect; nearly all actives have a fitted effect of over 60% in size
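Huh7 reporter cells (NPC1 promoter driving luciferase) are dosed with compound for 24 h at 37 °C, 5% CO2; luciferase detection reagent is then added and luminescence measured after 10 min at ambient temperature.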
* marks the source's active call; other numbers are inactive results; ? = inconclusive; / = not tested or not shown; [ ] = dose if it differs, or a comment. The call rests on the fitted dose curve; in most records, active means well fitted curve in the direction sought with a large enough effect; inconclusive means small, poorly fitted or top-dose-only effect, or another doubt; inactive means no such curve, though single readings can be large; an effect the other way counts as inactive or inconclusive. Potency means the concentration at half of the fitted maximal effect.

SMILES | ELG1 genotox | SMN2 splice enh | FLuc counter | Rab9 prom act | NPC1 promoter act
CSc1ccc(CCNC(=O)CCc2c(C)nc3c4cccnc4nn3c2C)cc1 | / | -20.5% | -1.9% | / | /
COc1ccc(-c2nc(SCC(=O)Nc3cccc(S(N)(=O)=O)c3)n[nH]2)cc1 | 12.5% | / | 1.69µM* | 24.8% | 22.5%
Cc1cccc(OCC(=O)N/N=C/c2ccc(N(C)C)cc2)c1 | 2.5% | 1.5% | ? | -2.8% | -3.0%
CN(C)S(=O)(=O)c1ccc(C(=O)Nc2cc3c(cc2C(=O)O)OCCCO3)cc1 | 6.9% | / | 15.1µM* | 5.6% | 14.5%
O=C(COC(=O)CN1C(=O)NC2(CCCC2)C1=O)NCc1ccc(Cl)cc1Cl | 12.8% | / | / | / | /
Cc1ccc(Cl)cc1-n1ncc2c(NC3CCCCC3)ncnc21 | / | / | -3.1% | / | /
CC(C)(C)C(=O)N1CCN(c2nc3ccc(Cl)cc3s2)CC1 | ? | / | 10.7µM* | ? | 2µM*
COc1cccc(CNC(=O)Cc2ccc(S(=O)(=O)N3CCOCC3)s2)c1 | 1.5% | / | 3.2% | -1.9% | 1.9%
Cc1ccc(C(=O)O/N=C(\N)c2ccccn2)c(Cl)c1 | ? | / | 0.019µM* | 0.708µM* | ?
Cc1cc(C)cc(NC(=O)CCc2c(C)nn(-c3ccc(N4CCOCC4)nn3)c2C)c1 | 2.7%[9.26 µM] | / | 15.1µM* | 8.4% | 7.6%
O=S(=O)(c1cc(F)ccc1F)N1CCC2(CC1)OCCN2S(=O)(=O)c1cccs1 | -0.9% | / | -0.2% | -6.5% | -4.5%
COc1ccc(NC(=O)CN(C)C(=O)CNC(=O)c2ccc3c(c2)OCO3)cc1 | 19.7% | / | -16.4% | 2.5% | 0.3%
COc1ccccc1N1CCN(S(=O)(=O)Cc2ccccc2Cl)CC1 | / | -35.5% | 3.5% | / | /
CCN(CCNCC(O)COc1ccccc1C(C)C)c1cccc(C)c1 (configuration not stated) | -11.2% | / | 2.8% | -4.0% | 0.0%
CN(C)S(=O)(=O)c1ccc(C(=O)NCCOc2ccc(F)cc2)cc1 | 13µM* | 20.4% | ? | ? | 26.0%
COc1cc(OC)cc(C(=O)NNC(=S)Nc2ccccc2OC)c1 | 4.3% | 6.2% | 21.3µM* | -5.0% | 0.9%
Cc1c(-c2ccccc2)[n+](=O)c2c(n1[O-])CCCC2 | 1.8% | / | 5.0% | -1.4% | 0.6%
CCN1C(=O)c2cccc3c(NC(=O)c4ccc(S(=O)(=O)N(C)C)cc4)ccc1c23 | 16.1% | 12.6µM* | -8.2% | -5.7% | -5.3%
CC(NC(=O)NC1CCCCC1)C(c1cccs1)N1CCN(c2ccccc2)CC1 (configuration not stated) | -23.9% | -11.5% | 0.3% | -3.7% | -3.4%
Cc1oc2cc([N+](=O)[O-])c(O)c([N+](=O)[O-])c2c1C(=O)c1ccc(Cl)cc1 | -4.8% | / | ? | 1.3% | -1.7%
CC1=NN(C(N)=S)C(=O)C1N=Nc1ccc(O)cc1 (configuration not stated) | 9.0% | / | 26.9µM* | 1.6% | -10.7%
COC(=O)CSc1nnc(SCc2ccc(Cl)cc2)s1 | 1.8% | -9.2% | 16.9µM* | -3.5% | -0.1%
CCOc1ccc(C(=O)N/N=C/c2ccc(SC)cc2)cc1 | 7.3% | ? | -8.0% | -4.2% | 2.4%
Cc1ccc2nc(-c3ccncc3)c(Nc3ccccc3C)n2c1 | / | 11.2µM* | -1.8% | / | /
O=C(N/N=C/c1cccc([N+](=O)[O-])c1)c1cc(-c2ccccc2)nc2ccccc12 | 4.7% | -2.5%[1.84 µM] | 2.0% | 0.5% | -2.8%
SMILES | ELG1 genotox | SMN2 splice enh | FLuc counter | Rab9 prom act | NPC1 promoter act
Brc1cc2c(cc1Br)OCCOCCOCCO2 | -5.4% | / | -2.5% | -5.8% | 7.7%
O=C(NCc1ccncc1)c1cn(-c2ccccc2)nc1-c1cccnc1 | 0.6% | -4.4% | ? | -1.1% | -3.9%
O=C1c2ccccc2C(=O)c2c(O)ccc(O)c21 | / | -2.9% | / | / | /
COc1ccc2cc(C(=O)N/N=C/c3sc4ccccc4c3O)ccc2c1 | ? | -105.5% | 13.5µM* | -13.7% | -3.1%
CCOC(=O)/C(C#N)=C\c1ccc(OCC(=O)Nc2ccc(C)cc2C)c(OC)c1 | -0.8% | 4.7% | 0.0% | -1.2% | 1.7%
CCN1CCN(c2cc(C)c3cc(NC(=O)c4ccc(C)c(C)c4)ccc3n2)CC1 | 9.7% | / | 21.3µM* | 6.8%[1.84 µM] | 21.2%
Fc1cccc2sc(Nc3nc4ccccc4s3)nc12 | ? | 10µM* | ? | ? | ?
O=C(Nc1ccccn1)c1onc2c1CCCC2 | ? | 0.708µM* | 0.757µM* | 0.398µM* | 0.355µM*
O=C(Nc1ccccc1)C1=C[C@H](c2ccc3c(c2)OCO3)C[C@H](OCCCCO)O1 | 16.9% | / | 15.1µM* | 29.9% | 11.4%
O=C(OCC(=O)c1ccc[nH]1)c1ccc(Cl)nc1 | 1.2% | / | -1.2% | -2.1% | -0.2%
Cc1cc(N2CCOCC2)n2nc(C(F)(F)F)c(-c3ccccc3)c2n1 | -2.9% | / | 6.7% | -5.0% | -5.4%
O=C(NC(=S)Nc1nc2ccccc2s1)c1ccco1 | ? | 11.2µM* | 1.51µM* | ? | ?
COc1ccc(NS(=O)(=O)c2ccc3nc(COc4ccc(Cl)c(C)c4)[nH]c3c2)cc1 | -10.7% | / | 0.8% | 7.2% | 0.4%
N[C@@H](CSC1(c2ccc(Cl)cc2)c2ccccc2-c2ccccc21)C(=O)O | / | -0.4%[9.22 µM] | / | / | /
COc1ccc(NC(=O)Nc2ccccc2C(N)=O)cc1OC | / | -7.9% | 19µM* | / | /
O=C(O)c1ccccc1CSc1nnc2c(n1)[nH]c1ccccc12 | -0.3% | / | 21.3µM* | -3.5% | 14.6%
O=C(N/N=C/c1c(F)cccc1Cl)C1CC1 | 0.1% | / | 1.6% | -0.8% | -5.8%
Cc1ccccc1CCNC(=O)c1ccc2c(c1)nc1n2CCOC1 | / | / | 6.01µM* | / | /
Cc1cc(S(=O)(=O)Nc2cc3c(cc2NCc2ccccc2)n(C)c(=O)n3C)ccc1F | / | 10µM* | 23.9µM* | / | /
COc1ccc(/C=N/N2C(=O)C3C4C=CC(CC4)C3C2=O)c(OC)c1 (configuration not stated) | 7.4% | 2.6% | ? | 3.4% | -8.8%
CC(=O)c1cnc2cc(-c3ccc(Cl)cc3)nn2c1C | ? | / | 2.69µM* | 3.55µM* | 4.47µM*
O=C1c2ccccc2NC(c2ccc3c(c2)OCCO3)N1c1ccc2c(c1)OCCO2 (configuration not stated) | 2.06µM* | 3.55µM* | 10.7µM* | 1.58µM* | 1µM*
O=C(COc1ccc(F)cc1F)N1CCCCCCC1 | 1.6% | / | -2.3% | 12.5% | 8.3%
CCc1ccc2nc(N(Cc3cccnc3)C(C)=O)sc2c1 | / | / | -5.7% | / | /
COc1cc(NC(=O)c2ccc3c(c2)C(=O)N(CCC(C)C)C3=O)c(C(=O)O)cc1OC | -2.1% | / | ? | 3.2% | -2.4%
Cc1cc(=O)oc2cc(OCC3CC(c4ccc(Cl)cc4)=NO3)ccc12 (configuration not stated) | 3.9% | 5.4% | ? | -7.0% | -1.6%
CCOC(=O)C1=NNC(C(=O)c2ccccc2)C1c1ccc(Cl)cc1 (configuration not stated) | 0.3% | / | 26.9µM* | -3.0% | -4.1%
Cc1cc(C(=O)CN2C(=O)NC3(CCCCCC3)C2=O)c(C)n1C | 8.9% | / | ? | ? | 25.4%
